Most compounds without a hit are left out; they make up all but 21% or so of the library.
AMA1-RON2 inh – AMA1-RON2 (P. falciparum) interaction inhibition. AlphaScreen AMA1-biotinylated RON2 peptide binding. Potency, µM (top dose mostly 58.2 µM), inactives show top-dose activity change, negative = inhibition, usual class: inhibitors. actives 0.2% (n = 360,000);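 note: potency is the fitted concentration of half-maximal effect; 0% = vehicle wells and -100% = peptide control; nearly all actives have a fitted effect of over 45% in size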
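AMA1 (3D7) with his tag at 25 nM final met compounds first, then biotinylated RON2 peptide at 25 nM; detection used donor plus acceptor beads, 10 µg/mL apiece, read by AlphaScreen after 30 min at room temperature.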
CHX counter – counter-screen hit for Shiga toxin inhibitors, cycloheximide | max response, % | actives 12% (n = 300,000) | cell reporter, cycloheximide protein synthesis inhibition counterscreen; in the data active = max response mostly above about 13%, no sharp cut-off; inactive = mostly below about 14%; note: read at 38.3 µM for the half of the compounds with a filed dose; 0% is about no effect
Pf growth 48h – inhibits P. falciparum growth in the first generation, 48 h; Potency, µM (series often up to 28.7 µM), inactives show at the highest dose activity change, negative = inhibition, actives largely listed as inhibitors; actives 5.9% (n = 310,000); P. falciparum luciferase growth in erythrocytes, 48 h; note: potency is the fitted concentration of half-maximal effect; % is set by controls: 0 for no effect and ±100 for the full control effect
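Luciferase-expressing parasites in RBCs, 2% Hct / 0.1% parasitemia final; RPMI 1640 + 0.5% Albumax; 37 C, 5% CO2, one generation; luminescence read-out, lower signal = inhibition.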
Shiga inhibitor – Shiga toxin inhibition; actives 9.2% (n = 290,000); inhibition, % at 38.7 µM; Vero cells, Shiga toxin protein synthesis inhibition reporter; AID 2315; in the data active = inhibition mostly above about 28%, no sharp cut-off; inactive = mostly below about 43%; note: 0% is about no effect
HCV inh – blocks hepatitis C virus; Huh7.5.1 HCVcc-Cre infection, luciferase reporter, 44 h; Potency, µM (series often up to 41.8 µM), without a hit: at the highest dose activity change, negative = inhibition, usual class: inhibitors; actives 3.4% (n = 340,000); note: potency is the fitted concentration of half-maximal effect; % is set by controls: 0 for no effect and ±100 for the full control effect
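Infectious HCV cell culture screen: compound-treated cells (1,000/well, pre-plated 4 h) are infected with HCVcc-Cre at roughly 0.5 moi and grown 44 h. Infection is quantified by luciferase signal after 15 min substrate incubation at room temperature.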
Pf growth 96h – P. falciparum growth inhibition at 96 hours; P. falciparum luciferase reporter growth, 96 h; Potency, µM (series often up to 28.7 µM), for the others: at the top dose activity change, negative = inhibition, usual class: inhibitors; actives 6.9% (n = 320,000); AID 504834; note: potency is the fitted concentration of half-maximal effect; % is set by controls: 0 for no effect and ±100 for the full control effect
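Erythrocytes infected with luciferase-expressing P. falciparum were dispensed at 2% hematocrit and 0.05% parasitemia (final), then incubated with compounds 96 hours at 37 C in 5% CO2. Luminescence after detection reagent addition reported growth.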
Numbers without * were called inactive; ? = inconclusive; / = not tested or not shown; [ ] = dose if it differs, or a comment. Unless noted, calls come from the whole dose curve; as a rule, active = well fitted curve in the direction sought with a large enough effect; inconclusive = small, poorly fitted or top-dose-only effect, or another doubt; inactive = no such curve, though single readings can be large; an effect the other way counts as inactive or inconclusive.

SMILES	AMA1-RON2 inh	CHX counter	Pf growth 48h	Shiga inhibitor	HCV inh	Pf growth 96h
CCOc1ccc(C(=O)CC(C(=O)O)N2CCCCC2)cc1 (stereo not given)	-2%	/	-26%	/	?	?
CCN(CC)c1ccc(C(=O)NNC(=O)CNC(=O)c2cccs2)cc1	16%	/	-8%	/	7%	-13%
C(=N\n1cnnc1)/c1cccc(OCCOc2ccccc2)c1	15%	20*	67%	94*	7%	14%
COc1ccc(Cl)cc1NC(=O)c1cc(S(=O)(=O)N2CCCC2)cn1C	13%	3	-28%	12	11µM*	30%
O=C(Nc1ccc2c(c1)OCO2)N1CCN(Cc2ccco2)CC1	-4%	13*	?	12	-7%	4%
CCc1nc2c(OCCOc3ccc(F)cc3)cccn2c1N(C)C(=O)c1ccc(OC)cc1	-10%	/	/	/	/	/
Cc1cccc(OCC(=O)Nc2ccc3c(c2)nc(CCN2CCN(c4ccccn4)CC2)n3C)c1	-5%	-1	?	-2	6.3µM*	?
COc1ccc(C(=O)Nc2ccc3nc4n(c(=O)c3c2)CCCC4)cc1[N+](=O)[O-]	/	0	-1%	-9	10%	-26%
Cc1cccc(CSC(=N)N)c1	3%[2.32 µM]	-3	-1%	-13	6%	-27%
O=C(NS(=O)(=O)Nc1ccccn1)c1c[nH]c2ccccc12	1%	0	35%	-3	-27%	43%
COC(=O)C1=C(C)N(c2ccccc2)C(=S)NC1c1ccccc1C(F)(F)F (stereo not given)	-2%	-1	10µM*	-3	?	?
COc1ccc2cnn(CCOc3ccccc3)c(=O)c2c1OC	-6%	34*	159%	59	-12%	14%
O=C(CNc1cccc(S(=O)(=O)N2CCCCC2)c1)Nc1cccc(F)c1	-4%	/	2.9µM*	/	-22%	2.3µM*
CCOC(=O)c1cccc(C(=O)OCC)n1	-4%	-1	11%	-13	25%	3%
O=c1c2ccccc2c(C=Nc2cccc(S(=O)(=O)NCc3ccco3)c2)c(O)n1-c1ccc(Cl)cn1	-6%	44*	15µM*	51*	?	?
CCOc1ccc(C(=O)O[C@H]2[C@H](Cc3ccccc3)NS(=O)(=O)[C@H]3C[C@@H]4C=C[C@]23O4)cc1	21%	/	2.1µM*	/	?	4.7µM*
Fc1ccc(-n2c(-c3ccco3)nc3nc4ccccc4nc32)cc1	2%	-5	6%	-11	24%	?
O=C(C1=C[C@H](c2csc3ccccc23)C[C@H](OCc2ccc(CO)cc2)O1)N1CCN(Cc2ccccc2)CC1	?	-3	?	-11	?	9.3µM*
CC(=O)c1cccc(NC(=O)CNC(=O)Cc2ccccc2)c1	12%	-1	-7%	-8	-5%	2%
CC(=O)Nc1cc(-c2ccc(F)cc2)cn2c(-c3ccc(S(C)(=O)=O)cc3)cnc12	33%	/	/	/	/	/
O=C(NCc1ccco1)c1ccc(S(=O)(=O)N2CCCc3ccccc32)cc1	-8%	18	?	37	16%	/
Cc1nc(N2CCN(c3ccccn3)CC2)c2c(C)c(C(=O)Nc3ccc(F)cc3Cl)sc2n1	5%	11	?	-6	?	14%
COc1ccc(OC)c(/C=C/c2ccnc3ccccc23)c1	-9%	/	/	/	?	/
CC(=O)c1ccc(NC(=O)CCc2ccc(C)o2)cc1	0%	13*	74%	16	8%	51%
Nc1nn(-c2ccccc2)nc1C(=O)OCc1ccccc1	23%	27*	-3%	48*	5%	1%
O=[N+]([O-])c1ccc(Cl)c(S(=O)(=O)Nc2cccc(-c3ccc(N4CCCC4)nn3)c2)c1	-8%	/	47%	/	?	0%
COc1ccccc1CN1CCNC(=O)C1CC(=O)NCCCn1cccn1 (stereo not given)	-19%	-2	6%	7	9%	11%
COc1cccc(/C=C(\C#N)c2nc3ccc(C)cc3[nH]2)c1OCC(=O)O	0%	27*	4%	40*	3%	-2%

Bioassay records (PubChem BioAssay)
